# Results from PubChem BioAssay AID485346 (Sanford-Burnham Center for Chemical Genomics, 2010).
# Out of some 330,000 compounds screened, about 10,000 (3%) were called active. The entries come from a sample that favours actives as a whole. Values without a mark were called inactive.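 The calls were made as follows: active = inhibition of at least 50% at 8 µM in the primary screen; inactive = the rest.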
# Molecular target: Protein Mdm4 (Homo sapiens) + E3 ubiquitin-protein ligase Mdm2 (Homo sapiens) (UniProt O15151+Q00987)
# Experiment: inhibitors of human Mdm2-MdmX association, primary screen, cell-based, luminescence, split luciferase, SaOS-2, uHTS (AID 485346)
# Settings: SaOS-2 split-luciferase Mdm2/MdmX complementation, at 8 µM, stronger effect = higher value
# Protein Mdm4 (Homo sapiens) + E3 ubiquitin-protein ligase Mdm2 (Homo sapiens), sequence (O15151 whole entry, looked up): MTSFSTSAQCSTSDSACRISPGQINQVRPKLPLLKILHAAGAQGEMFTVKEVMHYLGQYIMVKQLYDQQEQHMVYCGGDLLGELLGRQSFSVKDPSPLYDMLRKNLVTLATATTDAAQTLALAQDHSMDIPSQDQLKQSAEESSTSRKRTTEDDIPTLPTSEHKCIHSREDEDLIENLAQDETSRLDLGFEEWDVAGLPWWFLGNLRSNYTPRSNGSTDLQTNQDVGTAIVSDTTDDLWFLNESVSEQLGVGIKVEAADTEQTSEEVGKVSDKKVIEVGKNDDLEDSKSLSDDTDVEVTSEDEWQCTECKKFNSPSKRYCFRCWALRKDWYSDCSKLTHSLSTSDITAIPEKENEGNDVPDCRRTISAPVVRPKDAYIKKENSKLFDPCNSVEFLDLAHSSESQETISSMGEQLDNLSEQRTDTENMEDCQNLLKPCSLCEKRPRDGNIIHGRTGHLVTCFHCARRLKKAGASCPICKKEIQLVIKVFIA
# Protein Mdm4 (Homo sapiens) + E3 ubiquitin-protein ligase Mdm2 (Homo sapiens), sequence (Q00987 whole entry, looked up): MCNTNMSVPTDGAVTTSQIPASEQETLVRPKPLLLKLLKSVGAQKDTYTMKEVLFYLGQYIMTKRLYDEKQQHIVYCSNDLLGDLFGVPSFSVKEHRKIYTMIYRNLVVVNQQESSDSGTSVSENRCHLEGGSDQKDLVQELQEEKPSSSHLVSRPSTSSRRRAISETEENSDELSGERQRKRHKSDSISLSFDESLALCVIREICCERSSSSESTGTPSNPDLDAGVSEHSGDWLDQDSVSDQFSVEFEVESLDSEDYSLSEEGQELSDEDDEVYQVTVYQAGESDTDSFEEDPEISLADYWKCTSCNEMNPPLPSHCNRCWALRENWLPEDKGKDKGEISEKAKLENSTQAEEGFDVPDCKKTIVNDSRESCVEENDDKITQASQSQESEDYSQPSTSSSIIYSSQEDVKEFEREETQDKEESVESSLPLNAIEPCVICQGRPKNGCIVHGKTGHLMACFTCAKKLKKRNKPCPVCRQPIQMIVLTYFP
row,SMILES,inhibition
1,COc1ccc(S(=O)(=O)N2CCCC2CNC(=O)C(=O)NC2CC2)cc1 (stereo unspecified),5.26%
2,Cc1ccc(CC(=O)Nc2ccc(OC(F)F)c(Cl)c2)cc1C,15.9%
3,O=C(NNc1c2ccccc2nc2ccccc12)c1cc2ccccc2cc1O,35.2%
4,O=C(N/N=C/c1ccc([N+](=O)[O-])cc1)c1c[nH]c2ccccc12,12%
5,COC(=O)c1ccc(C23CC4(C2)[C@H](CN(Cc2cccnc2)[C@@H]4c2ccccc2)C3c2ccc(Cl)nc2)cc1 (stereo partly specified),21.5%
6,CCOC(=O)C1C(c2ccc(OC)c(OC)c2)c2c([nH][nH]c2=O)CC1(C)O (stereo unspecified),-7.74%
7,Brc1cc(Br)c(Oc2cc(Br)c(Br)cc2Br)cc1Br,15.4%
8,CC(C)C[C@H](CO)Nc1nc(N(C)c2cccc(Cl)c2)c2ncn(C(C)C)c2n1,22.9%
9,COc1cc(C#Cc2ccc3cc(CCCO)oc(=O)c3c2)cc(OC)c1,38.9%
10,O=C(CCc1nnc(Cc2ccc3c(c2)OCO3)o1)NCCc1ccccc1Cl,6%
11,CCOc1cc(/C=N/NC(=O)c2cc(-c3ccccc3)nc3ccccc23)ccc1O,-10.1%
12,CC(=O)C(CC(=O)N1CCCC1)C(=O)Nc1ccc(Cl)cc1 (stereo unspecified),-3.54%
13,C=CCO/N=C(\C)c1c(O)c(C)c(-c2ccccc2)n(-c2ccccc2)c1=O,9.07%
14,CN(C)c1ccc(-c2nnc(-c3cccnc3)o2)cc1,-90.9%
15,O=C(CNC1CCCCC1)NCC1(c2ccccc2)CCCC1,2.11%
16,Cc1ccccc1C(OCCN(C)C)C1CCCCC1 (stereo unspecified),25.8%
17,COc1ccc(Cl)cc1NC(=O)CN(C)C(=O)c1ccc2n[nH]nc2c1,10.7%
18,COc1cc(OC)c(/C=N/NC(=O)c2ccc([N+](=O)[O-])cc2)cc1Br,46.6%
19,Cn1c(C(=O)NCCCN2CCN(c3cccc(Cl)c3)CC2)cc2c(=O)n(C)c3ccccc3c21,76.9% (active)
20,O=c1c2c3c(sc2n(CCN2CCCC2)c(=O)n1Cc1ccccc1)CCCCC3,28.5%
21,Oc1ccc(/C=N/Nc2ccc(C(F)(F)F)cn2)cc1O,-9.44%
22,Cc1ccc(NC(=O)C2CC2)cc1S(=O)(=O)N1CCOCC1,-2.88%
23,CC(=O)Oc1ccc(-c2nc3c(C)cccc3c(=O)o2)cc1,15.5%
24,Cc1ccc(O)c(NC(=S)NC(=O)COc2ccc(Br)cc2)c1,-6.04%

row,SMILES,inhibition
1,CN(CCC#N)c1ncnc2scc(-c3ccccc3)c12,21.2%
2,COc1cc(/C=C/C(=O)OCC(=O)NCCCc2ccccc2)ccc1O,-15.8%
3,O=c1c2ccccc2nc2n1C(CSCc1cccc(C(F)(F)F)c1)CS2 (stereo unspecified),0.237%
4,O=C(Nc1ccc2sc3ccccc3c(=O)c2c1)c1ccccc1Cl,-48%
5,CCCCOC(=O)c1ccc(N2C(=O)CC(N3CCN(C/C=C/c4ccccc4)CC3)C2=O)cc1 (stereo unspecified),25.8%
6,COc1cc(C(=O)NCc2nnc(SCC(=O)c3ccc(Cl)cc3)o2)cc(OC)c1OC,6.35%
7,COC(=O)c1sccc1NC(=S)Nc1ccc(C)cc1,-1.32%
8,Cc1ccc(C)c(-n2nnnc2SCC(=O)c2c(N)n(C)c(=O)n(C)c2=O)c1,24.7%
9,COCCN(C(=O)CC1CCCCC1)c1c(N)n(CC(C)C)c(=O)[nH]c1=O,13.6%
10,CCCCn1c(N)c(N(CCOC)C(=O)c2cccc(OCc3ccccc3)c2)c(=O)[nH]c1=O,-6.7%
11,CCC(C)C(N=C1NS(=O)(=O)c2ccccc21)C(=O)N1CCC(C)CC1 (stereo unspecified),11.7%
12,CCN(CC)CCCNC(=O)c1cc2c(=O)[nH]c3ccc(C)cc3c2s1,26.3%
13,COc1ccc(N(CC(=O)NC2CCCCCCC2)S(=O)(=O)c2c(C)nn(C)c2C)cc1,-2%
14,COc1ccc(-c2cc(C(=O)NCCCN3CCCC3=O)c3ccccc3n2)cc1OC,8.93%
15,O=C(NNC(=O)C(O)c1ccccc1)NC1CCCCC1 (stereo unspecified),16.7%
16,COc1ccc(CC(=O)Nc2ccc(-c3nnc(-c4ccc(C)cc4)o3)cc2)cc1,99.8% (active)
17,CCCCNC(=O)CSc1nc2n[nH]c(C)c2c(=N)n1-c1cccc(Cl)c1C,-6.85%
18,C/C=C/c1ccc(OCCCCN2CCC(C)CC2)c(OC)c1,-26%
19,O=C(Nc1ccncc1)Nc1ccc(F)cc1,14%
20,O=C(Nc1nnc(-c2ccc(Cl)cc2)o1)c1ccccc1Br,-13.3%
21,Clc1ccc2c(c1)C1=C(C(c3ccncc3)O2)C(c2ccc(Br)cc2)n2ncnc2N1 (stereo unspecified),70.4% (active)
22,CCCN(CCC)c1c([N+](=O)[O-])c(=O)oc2ccccc12,-1.56%
23,CN(C(=O)CSc1cccc[n+]1[O-])C1CCCCC1,20.9%
24,CCCCC(O)(CCCC)C(=O)NN(C(=O)CCl)c1ccccc1,87.3% (active)

row,SMILES,inhibition
1,NC(=O)c1c(NC(=O)CSc2nnc(-c3ccco3)n2N)sc2c1CCCC2,22.2%
2,CC1CCN(C(=O)c2cc3nc(C4CC4)cc(C(F)(F)F)n3n2)CC1,0.061%
3,COc1ccc(CCN2CC(C(=O)NCCN3CCNC3=O)CCC2=O)cc1 (stereo unspecified),7.59%
4,COc1ccc(S(=O)(=O)N2CCN(c3cnccn3)CC2)cc1,13.5%
5,COc1cc(Cl)cc(C2NC(=O)NC(C)=C2C(=O)NCc2ccccc2)c1O (stereo unspecified),-8.24%
6,CCOc1ccc(C2c3[nH]c4ccccc4c3CCN2Cc2cccn2-c2ncccn2)cc1 (stereo unspecified),76.2% (active)
7,CC(C)C[C@H](NC(=O)Nc1cccc(C(F)(F)F)c1)C(=O)O,29.7%
8,COc1ccc(CCNc2ncnc3nc[nH]c23)cc1OC,18.1%
9,CCOc1ccc(C(C)=O)cc1COC(=O)CNC(=O)c1cccs1,26.9%
10,CCCc1ccc(OCC(=O)NNC(=S)NC(=O)c2ccco2)cc1,50% (active)
11,Cc1c(NC(=O)CN(C)CC(=O)Nc2ccc(F)c(F)c2F)c(=O)n(-c2ccccc2)n1C,7.46%
12,COc1ccc(C(=O)N2CC3(C)CC2CC(C)(C)C3)cc1OC (stereo unspecified),16.7%
13,COc1cc2[nH]c(=S)n(CCN3CCCCC3C)c(=O)c2cc1OC (stereo unspecified),39.9%
14,CN(C)c1nc(Nc2ccc(Cl)c(Cl)c2)nc(N(C)C)n1,-14.8%
15,O=C(Cc1csc(Nc2nc(=S)[nH]c3ccccc23)n1)NCCCN1CCN(c2cccc(Cl)c2)CC1,77.1% (active)
16,N#Cc1c(N)sc2c1CCN(C(=O)OCc1ccccc1)C2,17.8%
17,CC(NC(=S)Nc1ccccc1)C(c1cccs1)N1CCOCC1 (stereo unspecified),-20.7%
18,Cc1cc(NC(=O)CCC(=O)N(CC(=O)NCC2CCCO2)c2ccccc2C)no1 (stereo unspecified),11.6%
19,C=CCC[C@H](Cc1ccc(F)cc1)C(=O)OC[C@@H](NC(=O)[C@@H](CC=C)CC(=O)N[C@H](CO)Cc1ccccc1)C(C)(C)C,46.7%
20,COc1ccc(CC(NC(C)=O)C(=O)NC2CCN(C(=O)c3ccc(Cl)cc3)CC2)cc1 (stereo unspecified),7.62%
21,Cc1ccc(-c2nn(-c3ccccc3)cc2/C=C2\SC(=S)N(CCCCCC(=O)O)C2=O)o1,34%
22,Cn1nccc1C(=O)NC1CCCc2c1cnn2-c1ccccc1F (stereo unspecified),-1.1%
23,CCOc1cc(/C=C/c2nc3ccccc3c(=O)[nH]2)cc(Br)c1OC,69.3% (active)
24,CCOc1ccc(S(=O)(=O)Nc2ccc(OC)nc2)cc1,-9.26%

row,SMILES,inhibition
1,CCCCCCCCCCOC(=O)Cn1c(COc2cccc(OC)c2)[n+](C)c2ccccc21,61.7% (active)
2,Nc1nonc1-n1nnc(C(=O)N/N=C/c2ccccc2O)c1CN1CCCC1,52.8% (active)
3,Cc1nnc(N/N=C/c2ccccn2)[nH]c1=O,78.6% (active)
4,CCOC(=O)Nc1ccc2c(c1)N(C(=O)CCN1CCN(CCO)CC1)c1ccccc1CC2,-8.36%
5,CC(NC(=O)c1ccc(N2CCNCC2)c([N+](=O)[O-])c1)C12CC3CC(CC(C3)C1)C2 (stereo unspecified),101% (active)
6,CCN(CCCNC(=O)C1CCN(S(=O)(=O)c2cnc[nH]2)CC1)c1ccccc1,37.3%
7,COc1ccc(-c2nnc(SC(=O)N3c4ccccc4Sc4ccccc43)o2)cc1,69.1% (active)
8,COc1cc([N+](=O)[O-])ccc1NC(=O)CN1CCCC1,-4.27%
9,Cc1nn(-c2ccccc2)c2sc(C(=O)N(Cc3ccco3)C(C)C(=O)NC(C)(C)C)cc12 (stereo unspecified),50.9% (active)
10,Cc1ccc(N(Cc2cc(=O)[nH]c3ccccc23)C(=O)CCl)cc1,100% (active)
11,C=CCN(CC=C)C(=O)CN1C(=O)c2ccccc2C1=O,11.2%
12,N#Cc1ncc(C(F)(F)F)cc1Oc1cccnc1,-4.54%
13,COc1ccc(-c2nn(-c3ccccc3)cc2/C=N/Nc2ccccn2)cc1OC,34.3%
14,CC(Nc1nc(N2CCOCC2)nc2ccccc12)c1ccccc1 (stereo unspecified),-0.119%
15,COc1ccc(CN(C)C(=O)CC(c2ccccc2)c2ccccc2)cc1,2.66%
16,Cc1ccc2[nH]c3c(=O)n(CC(=O)NCCc4ccc(Cl)cc4)ncc3c2c1,-13.8%
17,CCN(C(=O)COC(=O)CCOc1cccc(C)c1)c1c(N)n(Cc2ccccc2)c(=O)[nH]c1=O,-15.7%
18,CCOC(=O)/C=c1\s/c(=C\c2ccccc2OC)c(=O)n1CC(=O)N1CCOCC1,11.5%
19,Cc1ccc(CNC(=O)[C@@H](NC(=O)Cc2ccccc2)C(C)C)cc1,33.2%
20,COCCOC(=O)c1c(C)oc2cc(Br)c(OCC(N)=O)cc12,6.08%
21,Cc1cccc(Nc2nc3c(S(=O)(=O)c4ccccc4)nnn3c3ccccc23)c1C,77.7% (active)
22,CC(C)n1cnc2c(NCc3ccccc3)cc(OCC3CCN(C)CC3)cc21,22.6%
23,Cc1cccn2c(=O)c3cc(C(=O)NCCN4CCOCC4)c(=N)n(Cc4cccnc4)c3nc12,52.7% (active)
24,OC(CNC1CCCC1)COc1ccc(F)cc1 (stereo unspecified),7.59%
